PubChem BioAssay AID1159580 (chemical genetic matrix, 2015)
“And” between values parts separate entries of the source, which are not always exact repeats. Equal entries are not always repeated. About 2,000 (36%) of roughly 5,500 compounds were called active. Not shown: some 18% with an inconclusive outcome. Cut-off read from the data, not from the text of the source: active = normalized growth mostly below about 0.91 (no sharp cut-off); inconclusive = no clear call, values can overlap the other calls; inactive = mostly above about 0.92. This is one part of the list.

Test: chemical genetic growth profiling, strain panel (AID 1159580);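 note: tested at 20 µM; growth read once vehicle control cultures reached saturation at 30 °C; 1 = growth at the plate median or of vehicle wells; lower values mean less growth of the strain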
Conditions: S. cerevisiae deletion strains, growth OD

Measured: normalized growth

NS(=O)(=O)c1cc(C2(O)NC(=O)c3ccccc32)ccc1Cl (stereo not given)
inactive: locus YAL021C, strain ccr4, hits give low values 0.958 | locus YAL026C, strain drs2, hits give low values 0.991 | locus YAL030W, strain snc1, hits give low values 0.993 | locus YBL061C, strain skt5, hits give low values 0.996 | locus YBR009C, strain hhf1, hits give low values 1.01 | locus YBR021W, strain FUR4, hits give low values 1.02 | locus YBR023C, strain chs3, hits give low values 0.992 | locus YBR171W, strain sec66, hits give low values 0.985 | locus YBR229C, strain ROT2, hits give low values 1.01 | locus YBR231C, strain swc5, hits give low values 0.972 | locus YBR279W, strain paf1, hits give low values 0.996 | locus YCL011C, strain gbp2, hits give low values 0.99 | locus YCL016C, strain dcc1, hits give low values 0.987 | locus YCL029C, strain bik1, hits give low values 1.02 | locus YCL061C, strain MRC1, hits give low values 0.986 | locus YCL069W, strain vba3, hits give low values 0.999 | locus YCR088W, strain abp1, hits give low values 0.994 | locus YDL005C, strain med2, hits give low values 0.974 | locus YDL035C, strain GPR1, hits give low values 0.997 | locus YDL040C, strain nat1, hits give low values 0.995 | locus YDL074C, strain BRE1, hits give low values 1.03 | locus YDL101C, strain DUN1, hits give low values 1.02 | locus YDL134C, strain PPH21, hits give low values 1 | locus YDL185W, strain tfp1, hits give low values 1.03 | locus YDL192W, strain arf1, hits give low values 1.01 | locus YDR001C, strain nth1, hits give low values 0.99 | locus YDR069C, strain doa4, hits give low values 0.993 | locus YDR101C, strain arx1, hits give low values 1 | locus YDR137W, strain rgp1, hits give low values 1.01 | locus YDR159W, strain sac3, hits give low values 1.01 | locus YDR162C, strain NBP2, hits give low values 1.01 | locus YDR195W, strain ref2 0.929 | locus YDR297W, strain sur2, hits give low values 0.995 | locus YDR318W, strain mcm21, hits give low values 1.02 | locus YDR334W, strain swr1, hits give low values 1.01 | locus YDR335W, strain msn5, hits give low values 0.991 | locus YDR388W, hits give low values 1.02 | locus YDR392W, strain spt3, hits give low values 1.04 | locus YDR502C, strain sam2, hits give low values 1.02 | locus YEL003W, strain gim4, hits give low values 0.985 | locus YEL037C, strain rad23, hits give low values 0.992 | locus YEL061C, strain CIN8 (second series), hits give low values 1 | locus YEL061C, strain CIN8, hits give low values 1.01 | locus YER015W, strain faa2, hits give low values 0.985 | locus YER016W, strain bim1, hits give low values 0.997 | locus YER110C, hits give low values 1.02 | locus YER111C, strain swi4, hits give low values 0.997 | locus YER155C, strain BEM2 (second series), hits give low values 0.939 | locus YER155C, strain BEM2, hits give low values 1.01 | locus YER167W, strain BCK2, hits give low values 1.01 | locus YFR010W, strain ubp6, hits give low values 0.982 | locus YGL078C, strain dbp3, hits give low values 1.02 | locus YGL086W, strain mad1, hits give low values 1.01 | locus YGL167C, strain pmr1, hits give low values 0.99 | locus YGL173C, strain kem1, hits give low values 0.968 | locus YGL227W, strain vid30, hits give low values 0.997 | locus YGL240W, strain doc1, hits give low values 0.964 | locus YGL248W, strain PDE1, hits give low values 1.02 | locus YGL253W, strain hxk2, hits give low values 1 | locus YGR078C, strain PAC10, hits give low values 1.02 | locus YGR135W, strain pre9, hits give low values 1.04 | locus YGR229C, strain SMI1, hits give low values 1.01 | locus YGR252W, strain gcn5, hits give low values 0.991 | locus YHR013C, strain ard1, hits give low values 0.952 | locus YHR027C, strain rpn1, hits give low values 0.99 | locus YHR030C, strain SLT2, hits give low values 1.01 and 0.984 | locus YHR079C, strain IRE1 (second series), hits give low values 1.01 | locus YHR079C, strain IRE1, hits give low values 0.99 | locus YHR094C, strain hxt1, hits give low values 1.01 | locus YHR129C, strain ARP1, hits give low values 1.01 | locus YHR142W, strain chs7, hits give low values 1.01 | locus YHR200W, strain rpn10, hits give low values 1.02 | locus YIL066C, strain RNR3, hits give low values 1.01 | locus YIL073C, strain SPO22, hits give low values 1.06 | locus YIL125W, strain kgd1, hits give low values 1.01 | locus YIR030C, strain dcg1, hits give low values 1.03 | locus YJL092W, strain hpr5, hits give low values 0.993 | locus YJL095W, strain BCK1 (second series), hits give low values 0.997 | locus YJL095W, strain BCK1, hits give low values 1.03 and 0.98 | locus YJL115W, strain asf1, hits give low values 0.983 | locus YJL129C, strain trk1, hits give low values 0.979 | locus YJL134W, strain LCB3, hits give low values 1 | locus YJL154C, strain vps35, hits give low values 0.984 | locus YJL164C, strain tpk1, hits give low values 0.981 | locus YJL166W, strain qcr8, hits give low values 0.977 | locus YJL168C, strain set2, hits give low values 1.02 | locus YJL187C, strain SWE1 (second series), hits give low values 1.03 | locus YJL187C, strain SWE1, hits give low values 0.991 | locus YJR043C, strain POL32, hits give low values 0.986 | locus YJR066W, strain TOR1, hits give low values 0.946
